According to PubChem BioAssay (NCI):
Compounds without any hit were thinned out: in the full panel of roughly 79,000, 15% have a hit. No stated cut-off is given here; in the data, active means growth inhibition above about 70%; inactive means the rest.

Assays:
[1] = NCI Yeast Anticancer Drug Screen. Data for the rad50 strain (AID 155);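 further: 0% = growth of vehicle-only cultures of the same strain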; conditions: S. cerevisiae rad50 strain growth inhibition; at 50.0 µM; stronger effect = higher value
Procedure, shortened: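 Yeast carrying a defined DNA repair defect were exposed to test compounds, and growth was compared with vehicle-treated controls to give percent inhibition.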

[2] = NCI Yeast Anticancer Drug Screen. Data for the mec2-1 strain (AID 157); conditions: S. cerevisiae mec2-1 strain, at 50.0 µM, stronger effect = higher value
Procedure, shortened: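 Yeast mec2-1 mutant treated with compound. Readout: growth inhibition vs vehicle controls.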

[3] = NCI Yeast Anticancer Drug Screen. Data for the sgs1 mgt1 strain (AID 161);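 further: 0% = growth of cultures given vehicle only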; conditions: S. cerevisiae sgs1 mgt1 strain, at 50.0 µM, stronger effect = higher value
Procedure, shortened: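 Inhibition of yeast growth, normalised to vehicle-treated controls, is reported for a strain bearing genetic alterations in DNA damage repair.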

[4] = NCI Yeast Anticancer Drug Screen. Data for the cln2 rad14 strain (AID 165);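 further: 0% = growth equal to vehicle treated cultures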; conditions: S. cerevisiae cln2 rad14 strain, at 50.0 µM, stronger effect = higher value
Procedure, shortened: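 cln2 rad14 yeast strain; compound exposure; growth inhibition read vs vehicle controls.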

[5] = NCI Yeast Anticancer Drug Screen. Data for the bub3 strain (AID 167); conditions: S. cerevisiae bub3 mutant strain, at 50.0 µM, stronger effect = higher value
Procedure, shortened: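 Compounds were applied to a genetically altered yeast strain carrying a cell-cycle control defect. Growth inhibition was scored against vehicle-treated controls.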

[6] = NCI Yeast Anticancer Drug Screen. Data for the mlh1 rad18 strain (AID 175); conditions: S. cerevisiae mlh1 rad18 strain growth inhibition; at 50.0 µM; stronger effect = higher value
Procedure, shortened: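 Yeast w/ defined DNA-repair lesions; compound exposure; growth vs vehicle controls → % inhibition.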

Measured: growth inhibition

C=C(Cl)COc1ccc(OCC(=C)Cl)cc1
inactive: [1] 19.3% | [2] -17.1% | [3] 31.8% | [4] 22.6% | [5] 42% | [6] 1.15%

CC1=C(/C=C/Cl)CC(Cl)C(C)(Cl)C1 (stereo unspecified)
inactive: [1] -2.25% | [2] -10.4% | [3] -4.5% | [4] 12.5% | [5] -0.45% | [6] -45.2%

O=C(c1ccccc1)N1C(=O)c2ccccc21
inactive: [1] -11.1% | [2] 5.75% | [3] -12.8% | [4] -16.3% | [5] 9.5% | [6] -15.5%

Cn1cc(-c2ccc3c4ccccc4n(C)c3c2)c2ccccc21
inactive: [1] -17.9% | [2] -4.3% | [3] -7.5% | [4] -2.8% | [5] -10.2% | [6] 2.15%

CC(C)CC(=O)Cc1ccccc1
inactive: [1] 18.8% | [2] 14.7% | [3] 19.2% | [4] -52.7% | [5] -2.2% | [6] -0.2%

CCCCCCCCCCCCCCCCCC(=O)[O][Al][O]C(C)C
inactive: [1] -38.1% | [2] -35% | [3] -10.8% | [4] 4.55% | [5] -19.5% | [6] -14.9%

CCNC(=O)c1csnn1
inactive: [1] -6.55% | [2] -5.6% | [3] -5.95% | [4] 12.5% | [5] -18.1% | [6] 2%

CC(C)=CCC/C(C)=C/C=O
inactive: [1] 9.1% | [2] 2.95% | [3] 5.1% | [4] 9.6% | [5] 7.95% | [6] 8.4%

COc1cccc(C(N)=O)c1OC
inactive: [1] 3.35% | [2] 8.05% | [3] -10.9% | [4] -22.4% | [5] 11.7% | [6] -15.2%

CCOc1ccc(C(=O)OC)cc1
inactive: [1] 31.1% | [2] -3.45% | [3] 31% | [4] 16.8% | [5] 38.8% | [6] 23.7%

CN(C)CCNC1c2ccccc2-c2ccccc21
inactive: [1] -15.1% | [2] -22.6% | [3] 3.35% | [4] -0.9% | [5] 10.2% | [6] -9%

Cn1c2ccccc2c(=O)c2c(O)cc3c(c21)C=CC1(CCCCC1)O3
inactive: [1] -4.75% | [2] 11.4% | [3] -2.25% | [4] 19.1% | [5] -5.65% | [6] 25.1%

O=C(CCN1C(=O)CC1c1ccco1)N1CCOCC1 (stereo unspecified)
inactive: [1] -1.55% | [2] -36.1% | [3] -10.5% | [4] 13.1% | [5] -18.2% | [6] 13.3%

O=S1(=O)c2ccccc2N2CCCc3cc(Cl)cc1c32
inactive: [1] -49.9% | [2] -23.1% | [3] -41.7% | [4] -3.35% | [5] -8.9% | [6] -4.15%

O=C1CCCCC(=O)Nc2ccc3nc4ccccc4c(c3c2)SCCCCCCCCSc2c3ccccc3nc3ccc(cc23)N1
inactive: [1] -13.4% | [2] -9.65% | [3] 2.55% | [4] -6.05% | [5] -2.3% | [6] -4.2%

COC(=O)N/N=C(/c1nc2ccc([N+](=O)[O-])cc2[nH]c1=O)C(O)c1ccc(OC)c(OC)c1 (stereo unspecified)
inactive: [1] -3.3% | [2] 0.35% | [3] -3.05% | [4] 17.7% | [5] 26.5% | [6] 6.2%

CC1=C(C(=O)O)CCc2ccccc21
inactive: [1] 40.7% | [2] -11.5% | [3] 19.9% | [4] 13.7% | [5] 15% | [6] 36.8%

O=C(O)COc1cc(-c2ccccc2)nc2ccc(F)cc12
inactive: [1] -3% | [2] 16.6% | [3] 31.5% | [4] 7.25% | [5] 3.1% | [6] 10.2%

CC1(C)OC(=O)N=C1c1ccc(Br)cc1
inactive: [1] 1.4% | [2] -25.6% | [3] -21.1% | [4] 21.8% | [5] -22% | [6] 15.3%

CCO/C(=C/[S+](C)C)c1ccccc1
inactive: [1] 0.55% | [2] -4.4% | [3] -19.9% | [4] 2.95% | [5] 9.3% | [6] 5.35%

CC(C)SC(C)(NC(=O)C1C(C)(C)CCC1(C)C)C(=O)O (stereo unspecified)
inactive: [1] -52.6% | [2] 1.45% | [3] -24.6% | [4] 1.5% | [5] 5.45% | [6] -49.5%
